These results are taken from PubChem BioAssay (Tox21).

The nature of assay [1]: qHTS assay for small molecules that induce genotoxicity in human embryonic kidney cells expressing luciferase-tagged ATAD5 (AID 651632). Further: nearly all actives have a fitted effect of over 15% in size. The gist of the method: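 HEK293T cells carrying a luciferase reporter tagged to ATAD5 were exposed to compound or DMSO vehicle for 16 hr at 37C, 5% CO2. Amplite was added, and after 30 min at room temperature luciferase activity was read as a marker of ATAD5 induction.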
For orientation: Quantitative high-throughput screening tests each substance at several concentrations.

Assay [2] in a line: qHTS assay for small molecules that induce genotoxicity in human embryonic kidney cells expressing luciferase-tagged ATAD5 - cell viability (AID 651634; calls by dose curve; further: nearly all actives have a fitted effect of over 25% in size; further: potency means the concentration at half of the fitted maximal effect). Summed up: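 HEK293T cells expressing luciferase-tagged ATAD5 were exposed to compound or DMSO for 15.5 hr at 37C, 5% CO2. Viability was then read as live-cell protease activity by CellTiter-Fluor fluorescence after 30 min at 37C.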

Assay [3] can be described thus: qHTS assay for small molecule disruptors of the mitochondrial membrane potential - cell viability (AID 720634; calls by dose curve;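 further: human HepG2 liver cancer cells; nearly all actives have a fitted effect of over 20% in size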). Summed up: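 HepG2 cells seeded overnight at 37 C, then exposed to compound or DMSO for 1 hr at 37 C, 5% CO2. m-MPI dye added, then CellTiter-Glo for 30 min at room temperature; viability read as ATP luminescence.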
Assay [4] can be described thus: qHTS assay for small molecule disruptors of the mitochondrial membrane potential (AID 720635). Further: potency means the concentration at half of the fitted maximal effect. Summed up:
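Mitochondrial membrane potential tracked with Mito-MPS dye, red aggregates (ex 540/em 590 nm) against green monomers (ex 490/em 535 nm). Compound treatment 1 hr at 37C, dye 30 min in HepG2.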

Assay [5] is described as follows: qHTS assay to test for compound auto fluorescence at 590 nm (red) in HepG2 cells (AID 720674). The gist of the method:
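We screened compounds on adherent HepG2 cells, incubating them for an hour at 37 C in 5% CO2 before reading emission at 590 nm under 540 nm excitation; values reflect equivalence to Rose Bengal sodium fluorescence.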

Assay [6] in a line: qHTS assay to test for compound auto fluorescence at 535 nm (green) in HepG2 cells (AID 720675).
Assay [7] is described as follows: qHTS assay to test for compound auto fluorescence at 460 nm (blue) in HEK293 cells (AID 720678). Summed up:
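Blue read-out at excitation 405 nm and emission 460 nm follows overnight compound exposure of HEK293 cells at 37C in 5% CO2. Activity is given as auto fluorescence equivalency to triamterene.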

Assay [8] is described as follows: qHTS assay to test for compound auto fluorescence at 590 nm (red) in HEK293 cells (AID 720679). Summed up: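 Red channel, Ex/Em 540/590nm; signal expressed as equivalency to Rose Bengal sodium. HEK293, 2,000 cells/well, 10% dialyzed FBS; 23 nL compound pinned after 4-5 hr attachment; overnight 37C/5% CO2 before reading.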
Assay [9] can be described thus: qHTS assay to test for compound auto fluorescence at 535 nm (green) in HEK293 cells (AID 720680).
The nature of assay [10]: qHTS assay to test for compound auto fluorescence at 460 nm (blue) in HEK293 cell free culture (AID 720681). The gist of the method:
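Blue fluorescence (Ex 405/Em 460 nm, triamterene-equivalent) was read immediately after pin transfer of compound or DMSO into medium (DMEM, 10% FBS) without cells.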

Assay [11] is described as follows: qHTS assay to test for compound auto fluorescence at 535 nm (green) in HEK293 cell free culture (AID 720682). The gist of the method:
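Read-out: 485/535 nm fluorescence intensity, calibrated against fluorescein. Medium only (DMEM + 10% FBS, no cells); test compound or DMSO vehicle added by pintool before plate reading.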

Assay [12] can be described thus: qHTS assay to test for compound auto fluorescence at 590 nm (red) in HEK293 cell free culture (AID 720683). The gist of the method:
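Red-channel autofluorescence of compounds in culture medium (DMEM, 10% FBS), no cells, measured at 540/590 nm. Rose Bengal sodium is the reference fluorophore for equivalence.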

A short description of assay [13]: qHTS assay to test for compound auto fluorescence at 590 nm (red) in HepG2 cell free culture (AID 720684). The gist of the method: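 Steps: dispense MEM/10% FBS medium, no cells; pin compound or DMSO vehicle; read red channel, Ex/Em 540/590 nm. Output given as Rose Bengal sodium equivalents.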
Assay [14] in a line: qHTS assay to test for compound auto fluorescence at 460 nm (blue) in HepG2 cell free culture (AID 720685). The gist of the method:
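Compound (23 nL) or DMSO pinned into cell-free MEM with 10% FBS; blue fluorescence read at 405/460 nm excitation/emission, expressed as auto-fluorescence equivalency to triamterene.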

The nature of assay [15]: qHTS assay to test for compound auto fluorescence at 535 nm (green) in HepG2 cell free culture (AID 720686).
Assay [16] can be described thus: qHTS assay to test for compound auto fluorescence at 460 nm (blue) in HepG2 cells (AID 720687). The gist of the method:
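Blue-channel autofluorescence (Ex/Em 405/460 nm, triamterene-equivalent) was measured after 1 hr compound exposure at 37 C, 5% CO2. Cells were HepG2, plated overnight at 37 C in MEM plus 10% FBS.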

In assay [17] the target is Glucocorticoid receptor (Homo sapiens) (UniProt P04150). In words: qHTS assay to identify small molecule agonists of the glucocorticoid receptor (GR) signaling pathway (AID 720691; active means well fitted activation curve with a large enough effect in the signal ratio in the repeat runs, not every such curve was filed as active; the % refers to the signal ratio). The conditions noted are these: GR-bla HeLa, beta-lactamase reporter ratio, 18 h; activation: at 62.4 µM (top of the series). The gist of the method:
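GR-bla HeLa cells (beta-lactamase reporter under glucocorticoid response element) were plated 4 h at 37 C/5% CO2, given compounds in DMSO, and incubated 18 h at 37 C. LiveBLAzer B/G FRET substrate was added for 2 h at room temperature, then fluorescence intensity read.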

Assay [18] shares this target. As to the kind of experiment: qHTS assay to identify small molecule antagonists of the glucocorticoid receptor (GR) signaling pathway (AID 720692; active means well fitted inhibition curve with a large enough effect in the signal ratio in the repeat runs, not every such curve was filed as active; the % refers to the signal ratio). Summed up: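 GR-bla HeLa cells (beta-lactamase reporter under glucocorticoid response element) were pre-plated 4 h at 37 C, treated with compounds plus 5 nM dexamethasone (final) for 18 h, then read by LiveBLAzer B/G FRET fluorescence after 2 h.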

A short description of assay [19]: qHTS assay for small molecule agonists of the p53 signaling pathway - cell viability (AID 651633; calls by dose curve; further: nearly all actives have a fitted effect of over 30% in size; further: potency means the concentration at half of the fitted maximal effect). The gist of the method:
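Viability counter-read: CellTiter-Glo luminescence (30 min, room temperature) in the same p53RE-bla plates. These plates had been exposed to compounds for 16 h at 37 C.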

A number with no mark means an inactive call. Inconclusive results are not listed. Active and inactive are the calls of the source. Unless noted, the call rests on the fitted dose curve; in most records, active means well fitted curve in the direction sought with a large enough effect in the repeat runs; inconclusive means weak or mixed curves; inactive means no such curve, though single readings can be large; an effect the other way counts as inactive or inconclusive.

Sequence of Glucocorticoid receptor (Homo sapiens) (P04150 whole entry, looked up): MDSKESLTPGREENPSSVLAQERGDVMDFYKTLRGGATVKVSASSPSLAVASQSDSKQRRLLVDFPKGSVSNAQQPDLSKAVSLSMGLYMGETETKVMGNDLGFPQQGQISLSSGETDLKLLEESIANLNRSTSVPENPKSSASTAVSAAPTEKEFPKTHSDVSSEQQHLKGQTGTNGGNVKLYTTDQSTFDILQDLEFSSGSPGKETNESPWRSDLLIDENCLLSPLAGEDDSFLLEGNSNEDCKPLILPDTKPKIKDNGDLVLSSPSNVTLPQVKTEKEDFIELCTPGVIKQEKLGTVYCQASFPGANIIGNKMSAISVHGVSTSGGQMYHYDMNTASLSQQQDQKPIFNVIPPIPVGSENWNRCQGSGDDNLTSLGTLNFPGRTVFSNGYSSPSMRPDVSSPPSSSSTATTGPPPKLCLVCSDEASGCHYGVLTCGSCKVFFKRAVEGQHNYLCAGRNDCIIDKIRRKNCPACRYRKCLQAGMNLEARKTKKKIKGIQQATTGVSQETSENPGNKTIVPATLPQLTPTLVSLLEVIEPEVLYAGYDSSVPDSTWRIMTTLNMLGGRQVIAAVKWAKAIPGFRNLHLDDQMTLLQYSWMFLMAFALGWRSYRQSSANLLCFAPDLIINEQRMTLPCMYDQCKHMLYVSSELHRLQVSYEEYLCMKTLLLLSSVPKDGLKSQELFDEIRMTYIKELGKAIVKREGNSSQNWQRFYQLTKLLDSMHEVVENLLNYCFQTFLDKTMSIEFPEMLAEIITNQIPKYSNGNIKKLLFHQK

On to `CCC(Cl)C(Cl)C(Cl)CC(Cl)C(Cl)C(C)Cl` (centres undefined), for which the Potency result in [1], in [2], in assay [3], in assay [5], in assay [6] and in assay [7] was “inactive” in each case. Also, the Potency entry in assay [8], in [10], in [12], in [13], in [14] and in assay [15] was “inactive” each time. Besides, the Potency entry in assay [16] and in [17] was “inactive” each time. Moreover, the Potency in [4] was 24.3 µM (active). Further, the molecule was classed as inactive in [9] and in [11].

For the molecule `Nc1ccc2cc(S(=O)(=O)O)cc(O)c2c1N=Nc1ccccc1C(F)(F)F`, the Potency result in assay [1], in [3], in assay [5], in [6], in assay [7] and in assay [8] was “inactive” in each case. The Potency entry in [10], in [12], in assay [14], in assay [15], in assay [16] and in [17] was “inactive” in each case. Also, the Potency result in [18] was “inactive”. The call in assay [9] and in assay [11] was inactive.

On to `O=Cc1cc(O)ccc1Br`, for which the Potency result in [1], in assay [2], in [3], in assay [5], in assay [6] and in [7] was “inactive” throughout. For the same molecule, the Potency result in assay [8], in [10], in assay [12], in assay [13], in assay [14] and in assay [15] was “inactive” in each case. The Potency result in [16] and in assay [17] was “inactive” in each case. Also, the Potency in [4] is 62 µM (active). Further, the call in [9] was inactive.

Take `Nc1ccccc1O`: the Potency result in [1], in assay [3], in [5], in assay [6], in [7] and in assay [8] was “inactive” throughout. Moreover, the Potency entry in [10], in assay [12], in [14], in assay [16] and in assay [17] was “inactive” in each case. Also, the Potency in assay [4] is 60.3 µM (active). The molecule was called inactive in [9] and in assay [11].

Regarding `O=C(Nc1cccc([N+](=O)[O-])c1)c1cc2ccccc2cc1O`, the Potency entry in assay [1], in assay [5], in assay [6], in assay [7], in assay [8] and in assay [10] was “inactive” each time. In addition, the Potency result in [12], in [13], in assay [14], in assay [15] and in assay [16] was “inactive” in each case. The Potency was 3.86 µM (active) in [19] and 0.154 µM (active) in assay [4]. Also, the outcome in assay [9] was inactive.

Regarding `CNc1ccc(O)cc1`, the Potency entry in assay [2], in assay [5], in assay [6], in [7], in [8] and in assay [10] was “inactive” throughout. Also, the Potency result in assay [12], in assay [13], in assay [14], in assay [15] and in [16] was “inactive” each time. Besides, the outcome in [9] and in assay [11] was inactive.

On to `Fc1ccc(C(c2ccc(F)cc2)N2CCN(C/C=C/c3ccccc3)CC2)cc1`, for which the Potency in [19] is 3.76 µM (active). In addition, the Potency entry in [3], in [5], in [6], in assay [7], in assay [8] and in assay [12] was “inactive” each time. For the same molecule, the Potency entry in assay [16] and in [17] was “inactive” in each case. The outcome in [9] and in assay [11] was inactive.

Take `COc1cccc(N)c1`: the Potency entry in assay [19], in assay [3], in [5], in assay [6], in assay [7] and in assay [8] was “inactive” in each case. Also, the Potency result in assay [12], in [13], in assay [15], in assay [16] and in [17] was “inactive” throughout. The Potency in [2] was 13.8 µM (active). Besides, the call in assay [9] and in [11] was inactive.
